The supplement of paper PMC8975748
Structures can show the parent of a compound that is named as a salt.

Tested on: Saccharomyces cerevisiae BY4741 SeMeCo community
Assay: z-score of subpopulation abundance vs DMSO median, subpopulation auxotrophic for HUM; higher = larger share of this subpopulation than in DMSO controls
Details: 10 µM; 24 h; SM minimal medium; subpopulation (auxotrophy): HUM
Protocol: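 Fluorescent four-plasmid SeMeCo (self-establishing metabolically cooperating S. cerevisiae BY4741 community; plasmids pH-mRuby2, pL-mWasabi, pU-eCFP, pM-TagRFP657) was grown 24 h in minimal SM medium with each Selleck FDA-approved drug at 10 µM in 384-well plates. Cells were fixed and imaged by high-content confocal microscopy. For each auxotrophic subpopulation (and the prototroph), a z-score gives the deviation from the DMSO vehicle-control population median.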

| Structure (SMILES) | z-score of subpopulation abundance |
| --- | --- |
| CC1=C(C(=O)OCCN(Cc2ccccc2)c2ccccc2)C(c2cccc([N+](=O)[O-])c2)C(P2(=O)OCC(C)(C)CO2)=C(C)N1 (stereo not given) [Efonidipine] | 1.54 |
| CC1(C)S[C@@H]2[C@H](NC(=O)[C@H](N)c3ccccc3)C(=O)N2[C@H]1C(=O)O [Ampicillin sodium] | -0.12 |
| OC(c1ccccc1)(c1ccccc1)C12CC[N+](CCOCc3ccccc3)(CC1)CC2 [Umeclidinium bromide] | -0.43 |
| C[C@]12CC[C@@H]3c4ccc(O)cc4CC[C@H]3[C@@H]1CC[C@@H]2O [Estradiol] | -0.92 |
| COCC(=O)Nc1cc(Sc2ccccc2)ccc1N=C(NC(=O)OC)NC(=O)OC [Febantel] | -0.11 |
| CN1CCCN=C1/C=C/c1cccs1 [Pyrantel Pamoate] | -0.34 |
| COc1ccc(CN2CCN(C(c3ccc(F)cc3)c3ccc(F)cc3)CC2)c(OC)c1OC [Lomerizine 2HCl] | -0.52 |
| Cc1cc(NS(=O)(=O)c2ccc(N)cc2)nc(C)n1 [sulfaisodimidine] | -0.19 |
| CCCCCOc1ccc(-c2cc(-c3ccc(C(=O)N[C@H]4C[C@@H](O)[C@@H](O)NC(=O)[C@@H]5[C@@H](O)[C@@H](C)CN5C(=O)[C@H]([C@H](O)CC(N)=O)NC(=O)[C@H]([C@H](O)[C@@H](O)c5ccc(O)c(OS(=O)(=O)O)c5)NC(=O)[C@@H]5C[C@@H](O)CN5C(=O)[C@H]([C@@H](C)O)NC4=O)cc3)no2)cc1 [Micafungin Sodium] | 13.9 |
| O=c1[nH]c2ccccc2n1CCN1CCN(c2cccc(C(F)(F)F)c2)CC1 [Flibanserin] | -0.15 |
| O=C(O)c1ccccc1O [Salicylic acid] | -1.03 |
| Nc1nc2c(ncn2COCCO)c(=O)[nH]1 [Aciclovir] | -1.32 |
| COc1ccc([C@@H]2Sc3ccccc3N(CCN(C)C)C(=O)[C@@H]2OC(C)=O)cc1 [Diltiazem HCl] | -0.36 |
| CCC[C@@H]1C[C@@H](C(=O)N[C@@H]([C@H]2O[C@H](SC)[C@H](O)[C@@H](O)[C@H]2O)[C@@H](C)O)N(C)C1 [Lincomycin Hydrochloride Monohydrate] | -0.11 |
| C[N+]1(C)CCC(OC(=O)C(O)(c2ccccc2)C2CCCC2)C1 (stereo not given) [Glycopyrrolate] | 0.23 |
| Cc1cc(O)c(C(=O)N[C@@H](C(=O)N[C@@H]2C(=O)N3C(C(=O)O)=C(CSc4nnnn4C)CS[C@H]23)c2ccc(O)cc2)cn1 [Cefpiramide sodium] | -0.35 |
| NC(=O)[C@@H]1CC[C@@H]2CN1C(=O)N2OS(=O)(=O)O [Avibactam sodium] | -0.02 |
| C[C@]1(Cn2ccnn2)[C@H](C(=O)O)N2C(=O)C[C@H]2S1(=O)=O [Tazobactam] | -0.01 |
| CCNC(=O)[C@@H]1CCCN1C(=O)[C@H](CCCNC(=N)N)NC(=O)[C@H](CC(C)C)NC(=O)[C@@H](CC(C)C)NC(=O)[C@H](Cc1ccc(O)cc1)NC(=O)[C@H](CO)NC(=O)[C@H](Cc1c[nH]c2ccccc12)NC(=O)[C@H](Cc1c[nH]cn1)NC(=O)[C@@H]1CCC(=O)N1 [Leuprolide Acetate] | 0.45 |
| CCOc1ccc2nc3cc(N)ccc3c(N)c2c1 [Ethacridine lactate monohydrate] | -6.59 |

| Structure (SMILES) | z-score of subpopulation abundance |
| --- | --- |
| CCCCN(CCCC)CC(O)c1cc(Cl)cc2c1-c1ccc(Cl)cc1/C2=C/c1ccc(Cl)cc1 (stereo not given) [Lumefantrine] | 1.37 |
| CN1CCC(=C2c3ccccc3C=Cc3ccccc32)CC1 [Cyproheptadine hydrochloride] | -0.68 |
| NC(=O)c1ncn([C@@H]2O[C@H](CO)[C@@H](O)[C@H]2O)n1 [Ribavirin] | 0.49 |
| CO/N=C(\C(=O)N[C@@H]1C(=O)N2C(C(=O)O)=C(CSC(=O)c3ccco3)CS[C@H]12)c1csc(N)n1 [Ceftiofur HCl] | 2.38 |
| Cc1cc(C)nc(O)n1.O=C(Nc1ccc([N+](=O)[O-])cc1)Nc1ccc([N+](=O)[O-])cc1 [Nicarbazin] | -0.86 |
| O=C1CCc2ccc(OCCCCN3CCN(c4cccc(Cl)c4Cl)CC3)cc2N1 [Aripiprazole] | 0.36 |
| CCOC(=O)OC(C)OC1=C(C(=O)Nc2ccccn2)N(C)S(=O)(=O)c2ccccc21 (stereo not given) [Ampiroxicam] | -0.48 |
| COc1ccc(C(Cl)=C(c2ccc(OC)cc2)c2ccc(OC)cc2)cc1 [Chlorotrianisene] | 0.82 |
| C=C[C@]1(C)C[C@@H](OC(=O)CSC(C)(C)CNC(=O)[C@H](N)C(C)C)[C@]2(C)[C@H](C)CC[C@]3(CCC(=O)[C@H]32)[C@@H](C)[C@@H]1O [Valnemulin HCl] | 0.58 |
| CC[C@@]1(O)C(=O)OCc2c1cc1n(c2=O)Cc2cc3cc(O)ccc3nc2-1 [(S)-10-Hydroxycamptothecin] | -0.24 |
| Nc1cc(C(Cl)=C(Cl)Cl)c(S(N)(=O)=O)cc1S(N)(=O)=O [Clorsulon] | 0.92 |
| Nc1nc(N)nc(-c2cc(Cl)ccc2Cl)n1 [Irsogladine] | -1.16 |
| C=C1c2cccc(O)c2C(O)=C2C(=O)[C@]3(O)C(O)=C(C(N)=O)C(=O)[C@@H](N(C)C)[C@@H]3[C@@H](O)[C@H]12 [Methacycline HCl] | -0.03 |
| Oc1ccc([C@H]2COc3cc(O)ccc3C2)cc1 [Equol] | -0.27 |
| COc1ccc(CCN(C)CCCC(C#N)(c2ccc(OC)c(OC)c2)C(C)C)cc1OC (stereo not given) [Verapamil HCl] | 0.05 |
| CC1(C)S[C@@H]2[C@H](NC(=O)C(C(=O)O)c3ccccc3)C(=O)N2[C@H]1C(=O)O (stereo not given in full) [Carbenicillin disodium] | 0.12 |
| C[C@H]1COc2c(N3CCN(C)CC3)c(F)cc3c(=O)c(C(=O)O)cn1c23 [Levofloxacin hydrate] | 0.55 |
| CO[C@H]1O[C@@H]2O[C@@]3(C)CC[C@H]4[C@H](C)CC[C@@H]([C@H]1C)[C@@]24OO3 [Artemether] | -0.53 |
| C[C@]12CCC3=C4CCC(=O)C=C4CC[C@H]3[C@@H]1CC[C@@]2(O)CC#N [Dienogest] | -0.51 |
| N#C/C(=C1/SC[C@@H](c2ccc(Cl)cc2Cl)S1)n1ccnc1 [Luliconazole] | 10.6 |
